Experimental data: PubChem BioAssay (NCI)
This is part of a sample that, as a whole, favours compounds with a hit. Of some 83,000 tested, about 20% had one in any assay.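 Growth was measured after 48 h exposure to one concentration of compound in 96-well plates. Values under 10 count as active.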 A number with no mark means an inactive call. Calls of active or inactive are those of the source. *1 amine or outer side, *2 acyl side, *3 side chain or, on linkers, in order; H or OH if unused. Where a SMILES comes first, the peptide text is derived from it. [ ]: non-standard residue; d: D form. The star is where a group is joined. X5 = CCC(=O)CC1CC(C)CC(C(=O)[*:2])N1[*:1]; X4 = CCCCCCCCC(C)C(=O)*; Aib = CC(C)(N)C(=O)O; X6 = CC(CN(C)CCO)N*

How the values were obtained:
Assay in all cases: NCI-60 one-dose screen, 48 h (100 = growth as untreated, 0 = no growth, -100 = all killed)
Details in all cases: 10 µM unless noted
[1] = tested on: T-47D breast
[2] = tested on: BT-549 breast
[3] = tested on: MDA-MB-435 melanoma
[4] = tested on: SW-620 colon
[5] = tested on: MCF7 breast
[6] = tested on: HCT-116 colon
[7] = tested on: KM12 colon
[8] = tested on: HCC-2998 colon

SMILES | growth [1] | growth [2] | growth [3] | growth [4] | growth [5] | growth [6] | growth [7] | growth [8]
CCCCC(CCc1ccc([N+](=O)[O-])cc1)(C(C)=O)C(=O)OCC (stereo unspecified) | 90% | 117% | 100% | 91.4% | 91.1% | 92.2% | 92% | 
NC(=S)N/N=C/c1ncccc1O | 25.2% | 35.4% | 29.6% | 35% | 6.89% (active) | 5.32% (active) | 25.9% | 
O=C(Nc1ccc(Cl)c(Cl)c1)OCc1ccco1 | 38.4% | 31.6% | 0.451% (active) | 40.4% | 14.8% | 26.6% | 8.03% (active) | 
Nc1cc(-c2ccccc2)ccc1O | 88.3% | 79.3% | 111% | 121% | 102% | 98.1% | 102% | 
N#CC(I)CS(=O)(=O)c1ccccc1 (stereo unspecified) | 44.6% | 97% | 109% | 26.3% | 91.5% | -10.5% (active) | 96.1% | 
CCC1CCCCN1C(=S)N/N=C(\C)c1ccccn1 (stereo unspecified) | 4.58% (active) | 30.8% | 3.24% (active) | 9.32% (active) | 13% | 5.51% (active) | 4.56% (active) | 
CN(C)c1ccc2cc3c(cc2c1)Oc1ccccc1N3.[Cl][Zn][Cl] | -18.9% (active) | 105% | 6.73% (active) | 11.8% | 3.32% (active) | 8.67% (active) | 79.6% | 
O=C(O)c1ccc2c(c1)C(=O)c1ccccc1C2=O | 99.7% | 107% | 102% | 97% | 97.7% | 106% | 98.9% | 
CN(C)CCSC1=Nc2ccc(Cl)cc2C(c2ccccc2Cl)N(C)C1 (stereo unspecified) | 57.9% | 76.4% | 62.2% | 87.4% | 27.8% | 65.1% | 61.6% | 
CCCCCCCCC(C)C(=O)N1CCCC1C(=O)N1C(CC(=O)CC)CC(C)CC1C(=O)NC(C)C(=O)NC(C)(C)C(=O)NC(C)(C)C(=O)NC(C(=O)NC(C)C(=O)NC(C)(C)C(=O)NC(C)(C)C(=O)NC(C)CN(C)CCO)C(C)CC (stereo unspecified) (X4-P[X5]A[Aib][Aib]IA[Aib][Aib]-X6; configuration not given here) | -16.5% (active) | -80.3% (active) | -18.8% (active) | -81.4% (active) | -80.7% (active) | -88.8% (active) | -75.8% (active) | 
CCC[CH2][Sn]1([CH2]CCC)[O]C2C(CO)OC(n3ccc(N)nc3=O)C2[O]1 (stereo unspecified) | -68.8% (active) | -85.2% (active) | -75.5% (active) | -77.1% (active) | -92.2% (active) | -73.6% (active) | 7.12% (active) | 
CCCCCCCCCCCC1=NCCCN1CCCC | 97.4% | 94.6% | 110% | 97.5% | 91.1% | 83.6% | 103% | 
c1ccc(C2NCCNC2c2ccccc2)cc1 (stereo unspecified) | 104% | 103% | 102% | 101% | 103% | 104% | 110% | 
CC1(C)OCC(COC(c2ccccc2)(c2ccccc2)c2ccccc2)O1 (stereo unspecified) | 84.3% | 119% | 106% | 104% | 100% | 89.7% | 96.5% | 
CSc1nc(C)c(C(=O)CCN2CCN(c3ccccn3)CC2)s1 | 66.7% | 113% | 104% | 100% | 61.2% | 105% | 106% | 
NC(=Nc1nc(-c2ccccn2)cc2ccccc12)c1ccccn1 | 16.4% | 23.3% | 22.9% | 11.8% | 9.19% (active) | 5.82% (active) | 16% | 
Oc1ccc(Nc2ccc3ccccc3c2)cc1 | 52.6% | 74.3% | 51.3% | 66.2% | 64.7% | 70.8% | 35.6% | 
CC1C(c2ccccc2)OCCN1C(=S)Nc1ccc(S(=O)(=O)N2CCCCC2)cc1 (stereo unspecified) | 96.9% | 97.6% | 89.4% | 87.6% | 91.3% | 91.8% | 92.1% | 
Cc1cc(Br)c2nsnc2c1[N+](=O)[O-] | 25.1% | 45% | 21.1% | 33.6% | 10.1% | 26.3% | 9.82% (active) | 

SMILES | growth [1] | growth [2] | growth [3] | growth [4] | growth [5] | growth [6] | growth [7] | growth [8]
O=[N+]([O-])c1cc(-c2ccccc2)c(O)c([N+](=O)[O-])c1 | 83.2% | 52.2% | 85.5% | 98.2% | 77% | 86.8% | 84.1% | 
OCCOSCCO | 110% | 110% | 109% | 105% | 97.7% | 102% | 112% | 
CCCCCCCCCCCCNCCCc1ccccc1 | 54.9% | 85.9% | 100% | 46.1% | 25.4% | 20.4% | 27.2% | 
c1csc(-c2[nH]nc3c2CCc2ccccc2-3)c1 | -61.7% (active) | 98.5% | 104% | 106% | 5.26% (active) | 99.1% | 23.5% | 
CCOc1ccc(C(C[N+](=O)[O-])Sc2ccccc2N)cc1 (stereo unspecified) | 42.8% | -74.9% (active) | 3.44% (active) | -40.4% (active) | 0.363% (active) | -55.6% (active) | -51.3% (active) | 
N#Cc1c2ccccc2nc2ccccc12 | 101% | 114% | 103% | 98.4% | 101% | 105% | 108% | 
O=C1C=CC(=O)c2c(O)c(CO)c(CO)c(O)c21 | 96.3% | 97% | 83.5% | 109% | 96.9% | 74.7% | 115% | 
O=C(CCl)N1c2ccccc2Sc2c1ccc1ccccc21 | 84.3% | 36.9% | 80.2% | 11.1% | 66.8% | 16.4% | 87.2% | 
O=C1c2ccccc2Cc2cccc(Cl)c21 | 92.8% | 93.3% | 120% | 112% | 96.1% | 97.4% | 106% | 
O=C1/C(=C\c2ccc([N+](=O)[O-])cc2)CS(=O)(=O)C/C1=C/c1ccc([N+](=O)[O-])cc1 | -56% (active) | -82.2% (active) | -75% (active) | -71.6% (active) | -58.5% (active) | -100% (active) | -89.4% (active) | 
O=C(c1ccccc1)c1cc2ccccc2oc1=O | 85.5% | 89.8% | 109% | 113% | 108% | 99.4% | 92.3% | 
CN1CCC(CN2c3ccccc3Sc3ccccc32)C1 (stereo unspecified) | 93.6% | 89.4% | 88.5% | 93.7% | 97.7% | 77.6% | 97.2% | 
COc1ccc2nc3cc([N+](=O)[O-])ccc3c(NNc3ccccc3)c2c1 | 77.9% | 67.3% | 107% | 86.1% | 72.9% | 41.2% | 81.7% | 
c1ccc2sc(SSN3CC4CCC(CC4)C3)nc2c1 | 96.5% | 126% | 108% | 110% | 107% | 103% | 145% | 
NC(=S)N/N=C\c1nccc2c(N)cccc12 | 11% | 41% | 30.3% | 37.2% | 22.1% | 19.2% | 26.7% | 
CCOC(=O)/C(=C\c1ccc2ccccc2c1)P(=O)(OCC)OCC | 32.4% |  | 24% | 2.35% (active) | 15.3% | 4.87% (active) | 39.2% | 13.6%
O=[N+]([O-])C=C(c1ccccc1)c1ccccc1 | 66.2% | 76.6% | 23.7% |  | 84.8% | 64% | 66.4% | 87.3%
O=C(c1ccccc1)C(O)C(Br)(CBr)c1ccccc1 (stereo unspecified) | 98.6% | 68.4% | 67.4% |  | 81.5% | 57.2% | 80.5% | 87.1%
Cc1nn(CCO)c(C)c1N=[N+]([O-])c1c(C)nn(CCO)c1C | -3.43% (active) |  | -25.4% (active) | -61.2% (active) | 4.45% (active) | -81.9% (active) | 81% | 109%
